Most compounds without a hit are left out; they make up all but 6.2% or so of the library.
HT1080NT lethal – kills 2HG-producing HT-1080-NT fibrosarcoma cells; HT-1080-NT fibrosarcoma viability, CellTiter-Glo ATP luminescence, 48 h; Potency, µM (doses to about 46.1 µM), without a hit: at the highest dose activity, negative = less viability, hits mostly cytotoxic; 360,000 tested, 1.6% active;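 also: NT is the 2HG producing partner of a matched IDH1 knockdown line; 0% = DMSO-treated cells and -100% = media-only wells without cells; nearly all actives have a fitted effect of over 55% in size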
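Viability of the 2HG-overproducing fibrosarcoma line after 48 hours of compound exposure at 37 degrees C was determined by luminescence with CellTiter-Glo, and concentration-effect curves were then fitted and categorized.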
ATXN viability – viability counter-screen for ATXN expression inhibitors. Potency, µM (top dose mostly 56.7 µM), usual class: cytotoxic. AID 651635. S2 cells (HEK-293 line with an ATXN2-luciferase reporter) viability, CellTiter-Fluor protease fluorescence, 24 h. 400,000 tested, 0.49% active; also: nearly all actives have a fitted effect of over 40% in size
KB-3-1 cytotox – KB-3-1 parental cell cytotoxicity | 400,000 tested, 1.4% active | Potency, µM (series often up to 46.1 µM), hits mostly cytotoxic | KB-3-1 viability, CellTiter-Glo ATP luminescence, 72 h | AID 1347075; also: % is scaled to controls: 0 for no effect and ±100 for the full control effect; nearly all actives have a fitted effect of over 60% in size
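Screening of KB-3-1 cells (DMEM, 10% FBS, phenol-red free) ran from lowest to highest compound concentration; after 72 h at 37 °C viability was read luminescently and curves fitted.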
HT1080 IDH1KD tx – toxicity to HT-1080 IDH1 knockdown cells (counter line); 360,000 tested, 2% active; HT-1080 IDH1 knockdown viability, ATP luminescence, 48 h; AID 686971; Potency, µM (doses to about 46.1 µM), for inactives: at the highest dose activity, negative = toxicity, most hits filed as cytotoxic;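 also: 0% = DMSO wells and -100% = cell-free medium wells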
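Cytotoxicity counter-line: IDH1KD HT-1080, 48 h, CellTiter-Glo. Curves classed by r2, magnitude and activity.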
KB-V1 cytotox – kills drug-selected multidrug resistant KB-V1 cells. KB-V1 MDR cells viability, CellTiter-Glo, 72 h. Potency, µM (titrated, usually from 46.1 µM), hits mostly cytotoxic. 400,000 tested, 3.4% active; also: % is scaled to controls: 0 for no effect and ±100 for the full control effect; nearly all actives have a fitted effect of over 60% in size
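KB-V1 MDR subline cells in DMEM (phenol-red free, 10% FBS) exposed to compounds in qHTS concentration series for 72 h at 37 degrees C. Viability read by CellTiter-Glo luminescence; concentration-effect curves fitted after normalization and correction.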
ATXN2 expr inh – inhibitors of ATXN2 expression | HEK-293 ATXN2-luciferase reporter, luminescence, 24 h | Potency, µM (top dose mostly 57 µM), without a hit: top-dose activity change, negative = inhibition, actives largely listed as inhibitors | 360,000 tested, 0.72% active; also: % is scaled to controls: 0 for no effect and ±100 for the full control effect; nearly all actives have a fitted effect of over 55% in size
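qHTS (up to 57 uM final) was run with 24 h compound exposure of reporter cells at 37 °C. Each well was multiplexed: SteadyGlo luminescence measured ATXN2-luciferase expression after a fluorogenic Gly-Phe-AFC viability readout (25 uM final).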
* = called active by the depositor. Calls follow the shape of the dose curve; as a rule, active = well fitted curve in the direction sought with a large enough effect; inconclusive = small, poorly fitted or top-dose-only effect, or another doubt; inactive = no such curve, though single readings can be large; an effect the other way counts as inactive or inconclusive. Potency is read from the fitted curve at half-maximal effect.

How did CC(C)C[C@H]1CNC(=S)N1C[C@H]1CCCN1C[C@H](Cc1ccc(O)cc1)N1C[C@H](Cc2ccc(O)cc2)N(CCc2ccccc2)C1=S do in these assays?
HT1080NT lethal: 21µM*; KB-3-1 cytotox: inconclusive; HT1080 IDH1KD tx: 21µM*; KB-V1 cytotox: inactive; ATXN2 expr inh: inconclusive

What do the screens show for `Cc1ccccc1-n1nc(C)c2cc(C(=O)N3CCN(S(=O)(=O)c4ccccc4)CC3)sc21`?
HT1080NT lethal: 9%; ATXN viability: inactive; KB-3-1 cytotox: inactive; HT1080 IDH1KD tx: 11%; KB-V1 cytotox: 23µM*; ATXN2 expr inh: 12%

What do the screens show for `CCc1ccc(-n2c(=O)c3sc4ccccc4c3n(CC(=O)NCc3ccccc3)c2=O)cc1`?
ATXN viability: inactive; KB-3-1 cytotox: inactive; KB-V1 cytotox: inactive; ATXN2 expr inh: 15%

Results for COc1ccc(Cl)cc1NC(=S)NCCc1c[nH]c2ccccc12 ?
HT1080NT lethal: inconclusive; ATXN viability: inactive; KB-3-1 cytotox: 21µM*; HT1080 IDH1KD tx: inconclusive; KB-V1 cytotox: inconclusive; ATXN2 expr inh: inconclusive

What do the screens show for `O=C1[C@@H](Oc2ccccc2)[C@@H](c2ccccc2)N1c1cccnc1`?
HT1080NT lethal: 0%; ATXN viability: inconclusive; KB-3-1 cytotox: inactive; HT1080 IDH1KD tx: -1%; KB-V1 cytotox: inactive; ATXN2 expr inh: -12%

How did CCCN1C(=O)C(NC(=O)c2ccccc2OC)(C(F)(F)F)C(C(=O)OC)=C1C (stereo not given) do in these assays?
ATXN viability: inconclusive; KB-3-1 cytotox: inactive; KB-V1 cytotox: inactive; ATXN2 expr inh: 0%

What do the screens show for `CNc1ccc(Br)cc(C(=O)/C=C/c2ccc(OC)cc2OC)c1=O`?
HT1080NT lethal: -7%; ATXN viability: inactive; KB-3-1 cytotox: inactive; HT1080 IDH1KD tx: -17%; KB-V1 cytotox: inconclusive; ATXN2 expr inh: 3%

How did Cc1cccc(CCNC(=O)c2cc3c(s2)-c2c(C)cccc2OC3)c1 do in these assays?
ATXN viability: inactive; KB-3-1 cytotox: inactive; KB-V1 cytotox: inactive; ATXN2 expr inh: 1%

What do the screens show for `COc1cc(/C=N/NC(=O)COc2c(C)cc([N+](=O)[O-])cc2C)ccc1OC(=O)c1ccccc1Br`?
HT1080NT lethal: -11%; ATXN viability: inactive; KB-3-1 cytotox: inactive; HT1080 IDH1KD tx: -11%; KB-V1 cytotox: inactive; ATXN2 expr inh: 7%

Results for COc1ccccc1NC(=O)C1=C(C)Nc2nc3ccccc3n2C1c1cccc(Br)c1 (stereo not given) ?
ATXN viability: inactive; KB-3-1 cytotox: inactive; KB-V1 cytotox: inactive; ATXN2 expr inh: 3%

Results for COc1ccc(NC(=O)C2CCCCN2S(=O)(=O)c2ccc(F)cc2)c(OC)c1 (stereo not given) ?
HT1080NT lethal: 14%; ATXN viability: inactive; KB-3-1 cytotox: inactive; HT1080 IDH1KD tx: 7%; KB-V1 cytotox: 5.8µM*; ATXN2 expr inh: -21%

How did CC(C)Cc1nc2cc(NS(=O)(=O)N(C)C)cc(C(=O)N3CC4(C)CC3CC(C)(C)C4)c2n1C (stereo not given) do in these assays?
ATXN viability: inactive

What do the screens show for `Cc1ncc2c(c1CNC(=O)CN1CCCC1)CCN(C(=O)c1ccc(F)cc1F)C2`?
ATXN viability: inactive

What do the screens show for `C=C(C)COc1ccc(-c2[nH]ncc2-c2ccccc2OC)c(O)c1`?
HT1080NT lethal: 18µM*; ATXN viability: inconclusive; KB-3-1 cytotox: inconclusive; HT1080 IDH1KD tx: 18µM*; KB-V1 cytotox: inconclusive; ATXN2 expr inh: inconclusive

Results for Cc1ccc(NC(=O)CCNS(=O)(=O)c2cc(Br)cnc2N)cc1Cl ?
HT1080NT lethal: -9%; ATXN viability: inactive; KB-3-1 cytotox: inconclusive; HT1080 IDH1KD tx: -21%; KB-V1 cytotox: 13µM*; ATXN2 expr inh: -9%

How did Cc1ccccc1-c1nc2c(c(SCc3cccc(Cl)c3)n1)Cc1c(CO)cnc(C)c1O2 do in these assays?
ATXN viability: inactive; KB-3-1 cytotox: inactive; KB-V1 cytotox: inactive; ATXN2 expr inh: 1%

What do the screens show for `COc1ccc(NC(=O)C2Cc3c(-c4ccccc4)ccnc3O2)cc1OC` (stereo not given)?
HT1080NT lethal: -12%; ATXN viability: inactive; KB-3-1 cytotox: 16µM*; HT1080 IDH1KD tx: inconclusive; KB-V1 cytotox: inconclusive; ATXN2 expr inh: inconclusive

How did CC(=O)NS(=O)(=O)c1ccc(NC(=O)/C=C/c2cn(-c3ccccc3)nc2-c2ccccc2)cc1 do in these assays?
HT1080NT lethal: 1%; ATXN viability: inactive; KB-3-1 cytotox: inactive; HT1080 IDH1KD tx: 8%; KB-V1 cytotox: inactive; ATXN2 expr inh: 5%

Results for Cc1ccc2c(=O)n3c(nc2c1)C(Cc1ccccc1)NC(=O)c1cc2ccccc2cc1-3 (stereo not given) ?
HT1080NT lethal: 6.5µM*; ATXN viability: inconclusive; KB-3-1 cytotox: 12µM*; HT1080 IDH1KD tx: 5.8µM*; KB-V1 cytotox: inconclusive; ATXN2 expr inh: inconclusive

How did O=C(/C=C/c1cccc([N+](=O)[O-])c1)NC(=S)Nc1cccc(NC(=O)c2ccccc2Cl)c1 do in these assays?
HT1080NT lethal: inconclusive; ATXN viability: inconclusive; KB-3-1 cytotox: 16µM*; HT1080 IDH1KD tx: inconclusive; KB-V1 cytotox: inconclusive; ATXN2 expr inh: inconclusive

Results for CCOc1cccc(C(=O)NC(=S)Nc2cccnc2)c1 ?
HT1080NT lethal: 4%; ATXN viability: inactive; KB-3-1 cytotox: inactive; HT1080 IDH1KD tx: 17%; KB-V1 cytotox: inconclusive; ATXN2 expr inh: 48%

What do the screens show for `COc1ccc(OCCCCc2c(C)n[nH]c2C)cc1`?
HT1080NT lethal: -2%; ATXN viability: inactive; KB-3-1 cytotox: inactive; HT1080 IDH1KD tx: 1%; KB-V1 cytotox: inactive; ATXN2 expr inh: -13%

How did c1ccc2[nH]c(-c3ccc4c(c3)OCO4)nc2c1 do in these assays?
HT1080NT lethal: 26µM*; ATXN viability: inconclusive; KB-3-1 cytotox: inconclusive; HT1080 IDH1KD tx: 26µM*; KB-V1 cytotox: 13µM*; ATXN2 expr inh: 20%

Results for COc1ccc2nc(NC3=NC(c4ccccc4)CC(=O)N3)nc(C)c2c1 (stereo not given) ?
HT1080NT lethal: inconclusive; ATXN viability: inactive; KB-3-1 cytotox: inactive; HT1080 IDH1KD tx: 18µM*; KB-V1 cytotox: inactive; ATXN2 expr inh: -13%

How did COc1cc2c(cc1OC)C(C)N(CCc1ccc(Cl)cc1)CC2 (stereo not given) do in these assays?
HT1080NT lethal: 12µM*; ATXN viability: inactive; KB-3-1 cytotox: inactive; HT1080 IDH1KD tx: inconclusive; KB-V1 cytotox: inconclusive; ATXN2 expr inh: -32%
